Marburg entry inh: blocks Marburg virus binding to or entry into cells; AID 540276; 300,000 tested, 1.8% active; Marburg virus pseudotyped entry inhibition, cell reporter; Potency, µM (titrated, usually from 37.8 µM), for the others: at the top dose activity change, negative = inhibition, actives largely listed as inhibitors; calls by dose curve; tested in HEK293 cells; also: potency is read from the fitted curve at half-maximal effect; % is scaled to controls: 0 for no effect and ±100 for the full control effect
LASV entry inh: inhibitors of Lassa virus binding or cell entry | Potency, µM (series often up to 37.9 µM), without a hit: at the top dose activity change, negative = inhibition, hits mostly inhibitors | Lassa virus pseudotype entry inhibition, cell reporter | 300,000 tested, 1.2% active; calls by dose curve; tested in HEK293 cells; also: potency is read from the fitted curve at half-maximal effect; % is scaled to controls: 0 for no effect and ±100 for the full control effect; nearly all actives have a fitted effect of over 50% in size
Shiga toxin inh: inhibitors of Shiga toxin in Vero cells. 290,000 tested, 9.2% active. Vero cells, Shiga toxin protein synthesis inhibition reporter. AID 2315. inhibition, % at 38.7 µM; in the data active = inhibition mostly above about 28%, no sharp cut-off; inactive = mostly below about 43%; also: 0% is about no effect
CHX counter: affects cycloheximide protein synthesis inhibition readout, counter-screen | cell reporter, cycloheximide protein synthesis inhibition counterscreen | max response, % | 300,000 tested, 12% active | AID 2314; in the data active = max response mostly above about 13%, no sharp cut-off; inactive = mostly below about 14%; also: read at 38.3 µM for the half of the compounds with a filed dose; 0% is about no effect
FMDV antiviral: foot and mouth disease virus antiviral activity | FMDV antiviral cell-based qHTS | Potency, µM (titrated, usually from 57.9 µM), inactives show top-dose activity change, negative = inhibition, actives largely listed as inhibitors | 410,000 tested, 1.2% active; calls by dose curve; tested in HEK293T cells; also: read-out not given here; potency is read from the fitted curve at half-maximal effect; % is scaled to controls: 0 for no effect and ±100 for the full control effect; nearly all actives have a fitted effect of over 45% in size
HCV inhibitor: inhibitors of hepatitis C virus infection; 340,000 tested, 3.4% active; Potency, µM (highest dose often 41.8 µM), without a hit: top-dose activity change, negative = inhibition, usual class: inhibitors; Huh7.5.1 HCVcc-Cre infection, luciferase reporter, 44 h; active = well fitted inhibition curve with a large enough effect; inconclusive = small, poorly fitted or top-dose-only effect, or another doubt; inactive = no such curve, though single readings can be large or run the other way; also: potency is read from the fitted curve at half-maximal effect; % is scaled to controls: 0 for no effect and ±100 for the full control effect
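A cell-based infection assay in which seeded cells (1,000 per well) receive test compound after 4 h, are inoculated with HCVcc-Cre at approximately 0.5 moi, and are incubated 44 h before luminescence detection.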
* = called active by the depositor; ? = inconclusive; . = no result shown; ! = not confirmed by another sample; [ ] = another dose, or the depositor's remark. An excerpt weighted towards active compounds, which were near 13% of everything screened.

SMILES | Marburg entry inh | LASV entry inh | Shiga toxin inh | CHX counter | FMDV antiviral | HCV inhibitor
CNCc1c(OCc2ccccc2)ccc2ccccc12 | ? | ? | -3 | 1 | -2% | ?
COc1cccc(N(C(=O)c2ccco2)c2nc(-c3sc(NC(=O)c4ccco4)nc3C)cs2)c1 | -2% | . | -3 | 2 | -6% | 4µM*
CCOc1ccc(C2N(c3cc(Cl)ccc3OC)C(=O)C3CCCN32)cc1OC (stereo not given) | 2% | . | -10 | -3 | -13% | 2%
Cc1ccc(Cl)cc1NC(=O)c1cnc(N2CCCCC2)c2ccccc12 | . | -2%[46.1 µM] | . | . | ? | .
NC(=O)NCCCC(NC(=O)c1ccc(C#CC2(O)CCCCC2)cc1)C(=O)O (stereo not given) | ? | ? | -5 | 0 | -1% | 11%
Cc1ccc(/C=C/S(=O)(=O)NCC(=O)O)cc1 | -9%[46.1 µM] | -6% | 21 | -2 | 1% | 12%
Cc1ccc(C23CC4CC(CC(C(=O)N5CCN(C)CC5)(C4)C2)C3)cc1 | -1% | . | -2 | -1 | ? | 2.5µM*
CC(=O)Nc1ccc(S(=O)(=O)Nc2nc3ccc([N+](=O)[O-])cc3s2)cc1 | 6%[46.1 µM] | -23% | -7 | 0 | 31% | 3%
O=C(CSc1nc2cc(Cl)ccc2s1)NCc1ccc2c(c1)OCO2 | 1% | -2% | 5 | -5 | ? | -2%
Cc1ccc(C=NNC(=O)c2cc(-c3cccnc3)nc3ccccc23)o1 | ? | ? | . | . | 0% | -8%
CN(C)c1ccc(CN(C(=O)c2ccccc2Br)C2CCS(=O)(=O)C2)cc1 (stereo not given) | . | . | 35* | 10* | -16% | 3%
COc1ccc(C(=O)Nc2c(N)nc(SCC(=O)Nc3ccc(NC(C)=O)cc3)[nH]c2=O)cc1OC | 9%[46.1 µM] | -8%[46.1 µM] | -3 | -1 | 3% | 9%
COc1ccc(C(=O)c2ccc(OC)c(OC)c2)cc1OC | 2% | 4% | 16 | -4 | -6% | 3%
CC(C)(C)Nc1nc(OCC(F)(F)F)nc(OCC(F)(F)F)n1 | -7% | 0% | 31* | 13* | 19% | -2%
O=C(NC1CCSc2ccccc21)c1ccccc1Br (stereo not given) | . | . | 23* | 24* | -8% | 12%
COc1ccc2c(c1OC)C(=O)OC2Nc1nc2ccccc2s1 (stereo not given) | -1% | 14% | 12 | 8 | 15% | 22%
O=C(NCCCn1ccnc1)c1cc(-c2ccc(Cl)cc2)nc2ccccc12 | 5% | -13% | -8 | -3 | -26% | 11µM*
C=CCN1CCN(C(=O)c2cc3c(s2)CCCC3)CC1 | ? | 28%[46.1 µM] | 59 | 15* | -5% | 0%
CCOC(=O)C1(C)C=C(Nc2ccc(OC)cc2)C(=O)N1c1ccccc1 (stereo not given) | 27%[46.1 µM] | 20%[46.1 µM] | . | . | -7% | .
O=C(OCc1csc(-c2ccccc2)n1)C1=NN(c2ccccc2)C(=O)CC1 | . | . | . | . | 26% | -3%
CCCCOC(=O)Nc1ccc(C(=O)OC)cc1 | ? | -17% | 40 | 12 | 28% | -24%
CCn1ncc(Br)c1C(=O)Nc1ccc(-c2ccno2)cc1 | . | . | 7 | 9.8* | -8% | 6%
Cc1noc(C(=O)Nc2ccc(C#N)cc2)c1Cl | 22%[46.1 µM] | 1%[46.1 µM] | 34 | -1 | 0% | -8%
Cn1ccc2c(-c3ccc(C(C)(C)C)cc3)cc3c(c21)C1CCC3O1 (stereo not given) | . | ? | . | . | 5% | .
C[C@@H](C(=O)NCCc1ccccc1F)N1C(=O)N2CCc3c([nH]c4ccccc34)[C@@]2(C)C1=O | . | . | 30* | 23* | 0% | 6.3µM*
SMILES | Marburg entry inh | LASV entry inh | Shiga toxin inh | CHX counter | FMDV antiviral | HCV inhibitor
CCN(CC)c1ccc(/C=N/Nc2nc3ccccc3[nH]2)c(O)c1 | 4µM* | 6.3µM* | 100* | 52* | -26% | 5.6µM*
CCN(CC)S(=O)(=O)c1ccc(C(=O)Nc2ccc3c(c2)OCCO3)cc1 | 7% | ? | 38 | 20* | ? | -27%
OCCN1CCN(Cc2nc(-c3cccc(Cl)c3)no2)CC1 | ? | ? | 31 | 2 | 5% | -2%
COc1ncc2nc(-c3ccccc3)c(=O)n(Cc3cccs3)c2n1 | . | . | . | . | -1% | .
CCCNC(=O)C(=O)N/N=C/c1cccs1 | 17% | 6% | 15 | 21* | 37% | 11%
O=[N+]([O-])c1cc(/C=N/N2CCN(C3c4ccccc4-c4ccccc43)CC2)ccc1Cl | 5% | 12% | -14 | 1 | -5% | -7%
O=C(Cn1cnc2c(cnn2-c2ccccc2)c1=O)OCc1ccccc1 | 20%[46.1 µM] | 22% | 76* | 30* | 6% | -20%
CCOC(=O)Cc1c(C)nc2c(C#N)c[nH]n2c1=O | -3% | 27%[14.3 µM] | -20 | 0 | -17% | .
Fc1cc(F)cc(-c2c(-c3ccccc3)ncc3ccc(F)cc23)c1 | . | . | . | . | -13% | ?
Cc1ccc(-c2cn3cccnc3n2)cc1 | 4%[46.1 µM] | . | 71* | 28* | 30% | 27%
COc1ccc(-n2c(SCCNCCO)nc3sc4c(c3c2=O)CCCC4)cc1 | ? | ? | -6 | -3 | -7% | 2.8µM*
CC(C)(C)c1ccc(C(=O)CS(=O)(=O)c2ccccc2)cc1 | ? | ? | 88* | 38* | -17% | 1%
Cc1nc(-c2cccc(NC(=O)Cc3ccccc3)c2)cs1 | 18%[46.1 µM] | ? | 23 | 32* | 30% | -25%
Cn1c(=O)c2c(nc(CN3CCN(c4ccc(F)cc4)CC3)n2Cc2ccccc2F)n(C)c1=O | 16µM* | -24% | 33 | -5 | 2% | ?
Cc1nc(Cl)sc1C(=O)Nc1ccc(Cl)cc1 | 6% | 15% | 71* | 25* | 33% | ?
N#Cc1nc(Cc2cccc3ccccc23)oc1NCC1CCCO1 (stereo not given) | -2% | 30%[14.3 µM] | -4 | -1 | 9% | .
O=C(CCNS(=O)(=O)c1ccccc1)N1CCCCCCC1 | 8%[46.1 µM] | 18% | . | . | 9% | 2%
O=C(OCc1ccc(Cl)c(Cl)c1)c1ccccn1 | -12% | ? | 20 | 13 | 35% | 17%
COc1ccccc1NC(=S)NNC(=O)c1ccc(O)cc1 | ? | 4% | 27 | 24* | 69% | -13%
CC(=O)N1N=C2c3ccccc3CCC2C1c1cccs1 (stereo not given) | . | . | 4 | -3 | -16% | -14%
O=C(NC12CC3CC(CC(C3)C1)C2)c1ccc(-c2ccc(Cl)cc2)o1 | ? | ? | 129* | 85* | 4% | ?
CCOC(=O)Nc1nnc(/C=C/c2ccc(OC)cc2)s1 | 3% | 1% | 3 | 24* | 11% | 0%
CCN(CC)CCN1C(=O)C(=O)/C(=C(/O)c2cnn(-c3ccccc3)c2C)C1c1ccc(C)o1 (stereo not given) | -23% | ? | 87* | 47* | 58% | 15%
CCN(CC)S(=O)(=O)c1ccc2oc(SCc3ccc(F)cc3)nc2c1 | ? | 11µM* | 6 | 12* | ? | ?
CCOC(=O)c1c(C)[nH]c(NC(=O)NNC(=O)c2ccc(OC)cc2)c1C | . | . | . | . | -12% | -3%
